# Laboratory results as given in the supplement of paper PMC11417369.
# In all, about 25,000 sequences were measured (“ln(normalized median fluorescence intensity)”: median about 7.1, highest 2% from about 10 on). The entries come from a sample that favours the highest values as a whole.
# System: PfSIP2 AP2 domain 1 (GST-tagged)
# Assay: gcPBM binding intensity (ln(normalized median fluorescence intensity)); higher = stronger DNA binding
# Outline: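 GST-tagged P. falciparum DNA-binding domains produced in E. coli were incubated for 1 h on an Agilent 4 × 180k array of primer-extended double-stranded 36-bp intergenic genomic probes with negative controls. Binding intensity is the highest Masliner-normalised natural-log median intensity across replicate spots of either probe orientation, with bound protein detected by Alexa488 anti-GST antibody at 488 nm.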
row,Sequence,gcPBM binding intensity (ln)
1,GTATATAAATATATATATATATATATATCTATATTT [CACACA_negctrl_site871],7.42
2,TTATTTATGAGGGTGACACACAAAAGAGTGTTAAGA [CACACA_site277],6.75
3,TATAATAAAATTTTTACACACTTTAAAAAAAAAAAA [CACACA_site524],6.88
4,TATTTATTATTATGTACACACTATATTAAAACATAA [CACACA_site4549],7.08
5,AATATATAAACACGTACACACACATATATGTATATA [CACACA_site9168],7.39
6,AAAAAAACATAACAAAATGAAACAAAACAAAAAGAA [GTGCAC_negctrl_site577],7.28
7,TTTTGTTTTTAGTTTATACACACCATATTAATATAA [CACACA_site3102],7.27
8,TATGAAGTACACAATACACACTAATTATATATAAAT [CACACA_site5444],6.91
9,CAAAAGGATATGCACACACACACACGGATATTTATA [CACACA_site7099],7.41
10,TTATACAGATATTTAACACACATTTTATAAAGTGCC [CACACA_site4851],6.87
11,GTATGTAATATTTTAGTGCAAAAAAAAAAAAAAAAA [GTGCAC_site9790],8.3
12,ACATATTTTATTTTTTGTACACATATATTATTTTTT [XGTACX_site6528],7.28
13,CATATTCCCCCCCACACACACACACGCATACATACC [CACACA_site7148],10.1
14,ATAAGATAGGCATATACACACATTTATTTACAGATA [CACACA_site5754],6.87
15,ATATATATTATGTGTGTGCACTTTTGTTATTATTAT,10.4
16,AAAAAAAAAAAATAAAGTACTAAATAATACATTATA [XGTACX_site6203],7.02
17,AAATTAAAGATAAAAGTGCAAAATTATAAATTTATT,7.97
18,AATTATATGAAATAAACACACATATGTAATATTACA [CACACA_site1928],6.76
19,TCATAAATATAAAGTGTGCACTTGAATAATATGTAT,9.52
20,TTTTATTTATTATTATGTACACACTATATTAAAACA [XGTACX_site1265],7.13
21,AGCAAGACGGGGTGCACACAAACTAATATGCCGAAT [CACACA_site159],12.1
22,ATATATTTATTAAGGTGTACAAAAATTATGTTGCAT [XGTACX_site7546],7.16
23,TTCCTGTTAATTACAACACACAATTTTTATTTTATG [CACACA_site779],7.16
24,ACAAAAAAATAAGGTGCACACAAAAAAAAAAAAAAA [CACACA_site8171],12

row,Sequence,gcPBM binding intensity (ln)
1,ACATTTAAAATTTATGCATGTGGTGTTTTGTATATA [TGCATGCA_site534],7.26
2,AATATTAAACAAAATAAATATATAAAAAATAAATAA [GTGCAC_negctrl_site93],6.79
3,ATTATTTTTTTTGAAGTGCAATATTATTTTTAATCA,8.2
4,TTTTATGTTTATGTGGTGCATGTTTTGAAGAAAATA [GTGCAC_site9616],10.3
5,AATAATATTTATTTTTGTACATATGTGCATTATAAA [XGTACX_site3682],7.13
6,ATATATATATATAATAAACACACAAATAGATATAAC [CACACA_site9234],9.02
7,AAATAATATATTCTATATAATAAATTATAAATATAA [GTGCAC_negctrl_site558],6.58
8,TAAGAGTAGTTATATACACACATGTATATTATAGTT [CACACA_site6815],6.84
9,GTTAATATTTTTGGGGGTACTTAAAAAAAAAAAAAA [XGTACX_site1477],7.78
10,ATTTTCACCTGAACGGTGCATATTTAATTTTAGGTT,10.5
11,TGTTATTAAAATATAGTGCATAATTAACCATTATAA [GTGCAC_site9594],8.63
12,TTTTTTTGTTAAAAGGTGCTAATATATATAAGTGCT,9.03
13,ATGTTTGAGCCTAAGGTGCATATAAAAATATATGTG [GTGCAC_site9690],10.7
14,ACGAAAAGATATATATGTACATATATTAAAAAAAAA [XGTACX_site1517],7.01
15,TATTAATTTATTTGTTGTACGTAAATATGCTTGTTT [XGTACX_site6591],7.26
16,AATATATTGCACCATTGGACCTGAATAATTCTTCCA [CACACA_negctrl_site1071],10.6
17,TTTTTTTTTTTTTTGGTGCACATAGAAATTCTAAAA [GTGCAC_site9809],11.3
18,CGAGCAAGACGGGGTGCACACAAACTAATATGCCGA [CACACA_site7936],12.1
19,TTGTTGTATTATTTATGTACATATGTATATGTATAT [XGTACX_site1315],7.17
20,AACATATTGGATTTAGTGCACATATATATCATAATA,10.3
21,TCTATTTTTTATATGGTGCATTGTTCTTATTAATAT [GTGCAC_site9392],10.5
22,ATTTCCCCAACGTGGGTGCATATATTTATGTGTGAA [GTGCAC_site9439],11.1
23,ATAGTTTTATATAAATGTACAAATGATTTCAAATAG [XGTACX_site8236],7.08
24,CCCTATATAAATAGCTGTACATTTGAACATGTTCAG [XGTACX_site2187],6.97

row,Sequence,gcPBM binding intensity (ln)
1,TATTTTTTTTGTTAGGTGCATTTACATTTATTTTTA,9.93
2,AAGATTAGGTTAATTAGTACTTATTATATTGTAATG [XGTACX_site3653],6.85
3,TTTTTTGTTATGCGGGTGCATATAATAATGTGATGA,10.8
4,AATATAATATAATGCACACATAAAAAAAAAAAAATC [CACACA_site1303],7.43
5,AATATATGTAAATGGACACACACATATATATATATA [CACACA_site9220],9.61
6,TATATATTATGACCACCACACACCTATACACATAAC [CACACA_site8773],7.3
7,TATTGTATCCTTAATGCATGCACCAAATAAAAAAAG [TGCATGCA_site541],11.1
8,TATTGTTCTTATTTAGTGCATATATAATATAATATA [GTGCAC_site9827],9.38
9,TAAATATATATATAAGTGCATTATATATATATATAA,8.97
10,CATTTTGTTTTAAAGTGTACATTATGTAATATAAAA [XGTACX_site647],7.15
11,TGTACGTTTTATAACACACACACAAAAAAAAAAAAA [CACACA_site3875],7.09
12,TATATACACATTTTTATACACACTTGTTTTATAAAA [CACACA_site8139],7.16
13,TATGTATTAATGAGAACATGCAAAATAATAAACAAT [TGCATGCA_site362],7.24
14,AACACACACATATATATATATATATATATATATATA [GTGCAC_negctrl_site573],9.64
15,AGTACAGACATAGACACACACACACCCATAAAAAAA [CACACA_site1515],7.24
16,AAAAATAATCATTAGGTGCAAAAAATATATATATAT [GTGCAC_site9631],9.96
17,AAAATATAAAATAATGCACACATAAACAAAAAATCA [CACACA_site8382],7.33
18,CTTTGTAGTATATTAACACACAACTGTTTATAATAT [CACACA_site6038],7.05
19,CTATAATAATAAAGTGAACACACACCGATAATATAT [CACACA_site9377],7.02
20,TAATATAAATGAAAGGTGCTTTTGCTTTCTTTTTTT,7.08
21,TATATTATAGGTTGTGTACACATATTATATAGTACT [CACACA_site4583],7.16
22,TTTTATATTCCACAAAAAATTATATAATAATAGAAC [CACACA_negctrl_site1741],7.26
23,CATTTGCACACGCACACACACATAAAAAGAAAAATA [CACACA_site6297],7.71
24,GATTGATTATATGTGTGTACTTATATGTTAAAAAAA [XGTACX_site4784],7.29

row,Sequence,gcPBM binding intensity (ln)
1,GAAAATTTAAAAAGAGTGCATTATATGTTTGAATAT [GTGCAC_site9564],9.18
2,TTTATTTTATCATTTGCACACGCACGCCCACATAAA [CACACA_site353],7.85
3,ATATTATATATATAGGTGCGAGTATTTTATAAATAT [GTGCAC_site9889],9.06
4,TATCCCCTTGTCCATATTAATTGTGACATCATATAT [XGTACX_negctrl_site9],7.09
5,AGGAGGATATTACACAGTACCCAGGAAATCTACGGA [XGTACX_site4878],6.82
6,CCATGTCACAATTTTTCACACACAAAATTTATATAC [CACACA_site8628],7.39
7,GAAATGTGATAATATACACACACGCATATATATATA [CACACA_site4332],9.04
8,TTATTTTTATTATAAATTATAAAATATAAATAAATA [GTGCAC_negctrl_site616],6.79
9,TATATATTTTTATGTGTGCACTGTTTCATAAAAGAA,10.9
10,AAAATCTAATATAATGCACACATAAAAAAAAATCAA [CACACA_site9211],7.52
11,AGTAATAGTTTGTGCACACTCAAGTATATCATATAT [CACACA_site4034],9.56
12,TTTGTTCTTTTTGAAGTGCACTGAAATATAACAAAA,10.7
13,ATATATATAATAAACACACACATATACATAGATGTA [CACACA_site5841],7.49
14,TTCTCCTAATAGTTAGTGCACTACATAACTAAGAAA,10.8
15,CATACATTATAAGATACATGCATATATCTGAACATA [TGCATGCA_site797],7.02
16,TTTCTTTTTTTTTAATGTACTTTTTTTATAAAAGGT [XGTACX_site5688],7.27
17,TATAAATTTTGTTTAGCACACACACCGACATACATA [CACACA_site9033],7.28
18,GCCAATAAAGATGTGGTGCATTATATATATATATAT,10.6
19,ATATTAAACAAACACACACACATATATATATATATA [CACACA_site3383],9.67
20,ATACGAAAAAATAGACGTACTATGAAATAATAATTT [XGTACX_site8387],6.87
21,AATTTATTTTTAAAAAGTACATACTTAAGAAAACGA [XGTACX_site3660],7.59
